This is an account of results in PubChem BioAssay (Tox21).

Records with an inconclusive call do not appear. Some structures have more than one record in an assay (separate samples or runs), and their calls can disagree. Active and inactive are the calls of the source. Unless noted, the call rests on the fitted dose curve; in most records, active means well fitted curve in the direction sought with a large enough effect in the repeat runs; inconclusive means weak or mixed curves; inactive means no such curve, though single readings can be large; an effect the other way counts as inactive or inconclusive.

A short description of test [1]: qHTS assay to identify small molecule agonists of the peroxisome proliferator-activated receptor delta (PPARd) signaling pathway - cell viability counter screen (AID 743211). Further: nearly all actives have a fitted effect of over 55% in size. The method, boiled down: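 In the same wells used for beta-lactamase reporter measurement, cytotoxicity is scored by CellTiter-Glo. HEK293H PPARd-bla cells receive compound for 17 h at 37C following a 5 h settling period.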

For test [2], the target named is Peroxisome proliferator-activated receptor delta (Homo sapiens) (UniProt Q03181). In words: qHTS assay to identify small molecule agonists of the peroxisome proliferator-activated receptor delta (PPARd) signaling pathway (AID 743212; calls by dose curve). Put shortly:
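Read-out: beta-lactamase FRET fluorescence after 2 h room-temperature incubation with LiveBLAzer B/G substrate. Cells were HEK293H carrying a UAS-bla reporter for PPARd, treated at 37 C with DMSO-dissolved compounds.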
(In qHTS, concentration-response curves come from the screen itself.)

Test [3] is described as follows: qHTS assay to identify small molecule antagonists of the peroxisome proliferator-activated receptor delta (PPARd) signaling pathway - cell viability counter screen (AID 743213). Further: nearly all actives have a fitted effect of over 50% in size. Put shortly:
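Viability counter-screen, qHTS format: PPARd-bla HEK293H, L165041 300 nM final, 17 h compound exposure at 37 C, CellTiter-Glo luminescence after 30 min RT.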

The target of test [4] is Peroxisome proliferator-activated receptor delta (Homo sapiens) (UniProt Q03181). In words: qHTS assay to identify small molecule antagonists of the peroxisome proliferator-activated receptor delta (PPARd) signaling pathway (AID 743215; active means well fitted inhibition curve with a large enough effect in the signal ratio in the repeat runs, not every such curve was filed as active; the % refers to the signal ratio;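 further: cells stimulated with agonist L165041 at 300 nM final during compound exposure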; further: potency means the concentration at half of the fitted maximal effect). Put shortly:
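Screen format: qHTS, antagonist mode. HEK293H PPARd-bla cells received compound and 300 nM L165041 (final), 17 h, 37 C. Beta-lactamase detected via FRET substrate fluorescence, 2 h, room temperature.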

In test [5] the target is Bile acid receptor (Homo sapiens) (UniProt Q96RI1). In words: qHTS assay to identify small molecule antagonists of the farnesoid-X-receptor (FXR) signaling pathway (AID 743217; active means well fitted inhibition curve with a large enough effect in the signal ratio in the repeat runs, not every such curve was filed as active; the % refers to the signal ratio). Put shortly: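 Quantitative HTS, beta-lactamase reporter format: FXR-UAS-bla HEK 293T cells co-treated 16 h at 37 °C with compounds and 50 uM final chenodeoxycholic acid, then read by B/G FRET fluorescence.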

Test [6] is described as follows: qHTS assay to identify small molecule agonists of the farnesoid-X-receptor (FXR) signaling pathway - cell viability counter screen (AID 743218). Further: nearly all actives have a fitted effect of over 45% in size. Put shortly: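 Same-well cytotoxicity check on FXR-UAS-bla HEK 293T cells: 5 h attachment, 16 h compound at 37 C, CellTiter-Glo luminescence read at room temperature after 30 min.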
In test [7] the target is Bile acid receptor (Homo sapiens) (UniProt Q96RI1). Kind of test: qHTS assay to identify small molecule agonists of the farnesoid-X-receptor (FXR) signaling pathway (AID 743220; active means well fitted activation curve with a large enough effect in the signal ratio in the repeat runs, not every such curve was filed as active; the % refers to the signal ratio). Put shortly:
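FXR-UAS-bla HEK 293T cells carrying a UAS-driven beta-lactamase reporter were plated for 5 h at 37C/5% CO2, then exposed to DMSO-dissolved Tox21 10K compounds for 16 h at 37C. A LiveBLAzer B/G FRET substrate was loaded for 2 h at room temperature before fluorescence reading.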

Test [8] in a line: qHTS assay to identify small molecule antagonists of the farnesoid-X-receptor (FXR) signaling pathway - cell viability counter screen (AID 743221; active means well fitted cell-killing curve with a large enough effect in the repeat runs, not every such curve was filed as active; further: nearly all actives have a fitted effect of over 50% in size). Put shortly: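 Here viability was scored by luminescence after CellTiter-Glo addition to wells already read for beta-lactamase. Prior treatment: compound plus CDCA (50 uM final), 16 h, 37 C, HEK 293T FXR-bla cells.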
Test [9] deals with Vitamin D3 receptor (Homo sapiens) (UniProt P11473). Kind of test: qHTS assay to identify small molecule agonists of the vitamin D receptor (VDR) signaling pathway (AID 743222; calls by dose curve). The method, boiled down:
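Using LiveBLAzer B/G FRET detection, agonism was scored in VDR-bla cells exposed overnight (16 h, 37C) to DMSO-dissolved compounds; substrate incubation was 2 h at room temperature.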

For test [10] the target is unchanged. Kind of test: qHTS assay to identify small molecule antagonists of the vitamin D receptor (VDR) signaling pathway (AID 743223; active means well fitted inhibition curve with a large enough effect in the signal ratio in the repeat runs, not every such curve was filed as active; the % refers to the signal ratio). Put shortly: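 Inhibition of agonist-driven VDR signalling is scored in VDR-bla cells: 3 nM final 1alpha,25-dihydroxyvitamin D3 plus compound, 16 h at 37C, then beta-lactamase detection by FRET substrate fluorescence after 2 h.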
Test [11] can be described thus: qHTS assay to identify small molecule agonists of the vitamin D receptor (VDR) signaling pathway - cell viability counter screen (AID 743224). Further: series mostly up to about 63 µM; nearly all actives have a fitted effect of over 50% in size. Put shortly:
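Counter screen for cytotoxicity: VDR-bla cells at 2,000 cells/well, 16 h compound exposure, then CellTiter-Glo luminescence after the beta-lactamase measurement.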

Test [12] can be described thus: qHTS assay to identify small molecule antagonists of the vitamin D receptor (VDR) signaling pathway - cell viability counter screen (AID 743225). Further: nearly all actives have a fitted effect of over 50% in size. Put shortly:
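Compounds were pinned onto VDR-bla HEK 293T cells together with 1-alpha,25-dihydroxyvitamin D3 at 3 nM final. After 16 h at 37C and 5% CO2 plus the reporter readout, cell viability was measured by CellTiter-Glo luminescence (30 min, room temperature).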

The nature of test [13]: qHTS assay to identify small molecule agonists of the NFkB signaling pathway (AID 1159509; active means well fitted curve in the direction sought with a large enough effect in the signal ratio in the repeat runs, not every such curve was filed as active; the % refers to the signal ratio; further: series mostly up to about 61 µM). The method, boiled down: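 Readout: FRET fluorescence, 405 nm excitation, 460/530 nm emission; beta-lactamase expression disrupts FRET. Cells: ME-180 stably carrying NF-kB-driven bla reporter. Compound exposure 5 hr, 37 C, 5% CO2.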
The nature of test [14]: qHTS assay to identify small molecule agonists of the NFkB signaling pathway - cell viability counter screen (AID 1159515; calls by dose curve; further: series mostly up to about 61 µM; nearly all actives have a fitted effect of over 55% in size). The method, boiled down:
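Counter screen run alongside the NFkB-bla agonist assay: ME-180 reporter cells exposed to compounds for 5 hr, then lysed with CellTiter-Glo in the same wells. Luminescence, read after 30 min, reflects viable cells.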

The nature of test [15]: qHTS assay to identify small molecule agonists of the endoplasmic reticulum stress response signaling pathway - cell viability counter screen (AID 1159517; calls by dose curve). The method, boiled down:
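Steps: seed 1,500 ESRE-bla HeLa cells per well; incubate overnight at 37 C, 5% CO2; add compounds in DMSO for 5 hr; run FRET substrate 2 hr RT; add CellTiter-Glo, wait 30 min, read luminescence.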

The nature of test [16]: qHTS assay to identify small molecule agonists of the AP-1 signaling pathway - cell viability counter screen (AID 1159525; calls by dose curve; further: nearly all actives have a fitted effect of over 55% in size). Put shortly: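 Same-well cytotoxicity counter screen of the Tox21 10K library in ME-180 cells. The readout is ATP-dependent luminescence after 5 h compound treatment. Data are normalised to DMSO and tetra n-octyl ammonium bromide controls.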
The nature of test [17]: qHTS assay to identify small molecule agonists of the AP-1 signaling pathway (AID 1159526; calls by dose curve).
Test [18] is described as follows: qHTS assay to identify small molecule antagonists of the retinoid-related orphan receptor gamma (ROR-gamma) signaling pathway - cell viability counter screen (AID 1159520). Further: nearly all actives have a fitted effect of over 50% in size. The method, boiled down: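 Tet-on ROR gamma CHO cells were given compounds for 2 hr, then doxycycline hyclate at 1 uM final, and incubated 16 hr at 37 C. Viability was measured as ATP content by CellTiter-Glo luminescence.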

For test [19], the target named is Nuclear receptor ROR-gamma (Homo sapiens) (UniProt P51449). Kind of test: qHTS assay to identify small molecule antagonists of the retinoid-related orphan receptor gamma (ROR-gamma) signaling pathway (AID 1159521). The method, boiled down:
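Test compounds were applied to Tet-on RORγ CHO cells 2 h ahead of doxycycline hyclate (1 uM final). Luciferase reporter activity was quantified by luminescence after 16 h at 37 C and 5% CO2.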

Test [20] can be described thus: qHTS assay to identify small molecule agonists of the endoplasmic reticulum stress response signaling pathway (AID 1159516; active means well fitted activation curve with a large enough effect in the signal ratio in the repeat runs, not every such curve was filed as active; the % refers to the signal ratio). Put shortly:
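For this screen, HeLa cells stably carrying beta-lactamase under the ER stress response element received test compounds, positive controls or DMSO for 5 hr at 37 C; B/G FRET substrate was then added and dual-wavelength emission recorded.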

Chain of Peroxisome proliferator-activated receptor delta (Homo sapiens) (Q03181 whole entry, looked up): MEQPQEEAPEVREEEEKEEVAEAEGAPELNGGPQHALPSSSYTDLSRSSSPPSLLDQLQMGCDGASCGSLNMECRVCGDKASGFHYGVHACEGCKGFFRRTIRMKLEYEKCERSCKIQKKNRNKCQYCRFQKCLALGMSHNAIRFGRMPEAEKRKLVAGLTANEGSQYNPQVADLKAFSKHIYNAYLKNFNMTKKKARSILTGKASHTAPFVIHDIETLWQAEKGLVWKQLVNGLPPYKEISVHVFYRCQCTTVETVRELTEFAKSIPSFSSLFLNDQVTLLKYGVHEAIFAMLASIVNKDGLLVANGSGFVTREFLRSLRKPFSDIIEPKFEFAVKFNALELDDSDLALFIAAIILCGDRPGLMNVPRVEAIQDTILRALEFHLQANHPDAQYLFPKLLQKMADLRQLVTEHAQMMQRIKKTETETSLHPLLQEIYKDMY
Chain of Vitamin D3 receptor (Homo sapiens) (P11473 whole entry, looked up): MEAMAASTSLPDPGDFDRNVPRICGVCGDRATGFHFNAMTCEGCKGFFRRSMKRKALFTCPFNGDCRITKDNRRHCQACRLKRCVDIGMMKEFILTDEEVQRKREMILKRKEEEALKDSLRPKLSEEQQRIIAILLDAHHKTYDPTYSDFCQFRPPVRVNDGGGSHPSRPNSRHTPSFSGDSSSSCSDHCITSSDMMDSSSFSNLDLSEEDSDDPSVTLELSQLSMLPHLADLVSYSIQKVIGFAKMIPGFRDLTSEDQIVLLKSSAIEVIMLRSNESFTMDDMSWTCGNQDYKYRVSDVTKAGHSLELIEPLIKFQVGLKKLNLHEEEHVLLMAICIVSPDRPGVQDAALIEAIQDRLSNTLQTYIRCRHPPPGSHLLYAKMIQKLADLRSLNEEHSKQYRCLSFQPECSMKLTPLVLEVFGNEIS
Chain of Bile acid receptor (Homo sapiens) (Q96RI1 whole entry, looked up): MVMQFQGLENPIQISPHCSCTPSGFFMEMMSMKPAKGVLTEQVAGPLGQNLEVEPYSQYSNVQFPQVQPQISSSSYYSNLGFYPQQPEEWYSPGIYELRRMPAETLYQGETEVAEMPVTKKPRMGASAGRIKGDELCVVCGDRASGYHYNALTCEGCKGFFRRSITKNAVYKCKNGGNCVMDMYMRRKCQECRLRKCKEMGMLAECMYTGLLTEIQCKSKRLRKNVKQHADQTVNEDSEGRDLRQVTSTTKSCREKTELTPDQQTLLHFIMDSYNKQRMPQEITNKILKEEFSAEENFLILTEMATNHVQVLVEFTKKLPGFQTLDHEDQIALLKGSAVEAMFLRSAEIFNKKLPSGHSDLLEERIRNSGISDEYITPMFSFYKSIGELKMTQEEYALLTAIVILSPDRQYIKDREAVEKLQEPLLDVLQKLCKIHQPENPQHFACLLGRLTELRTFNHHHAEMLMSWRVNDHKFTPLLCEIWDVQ

As for `O=S(=O)(c1ccc(O)cc1)c1ccc(O)cc1`, the outcome in [1], in test [2], in [3], in [5], in test [6] and in [7] was inactive. Besides, the outcome in [8], in test [9], in [10], in test [11], in [12] and in test [13] was inactive. Besides, the call in test [14] and in test [15] was inactive. Also, the Potency result in test [4], in [16] and in test [17] was “inactive” each time.
Regarding `O=Cc1cccc(Oc2ccccc2)c1`, the result in [1], in test [2], in test [3], in [6], in test [8] and in test [9] was inactive. The molecule was called inactive in [10], in [11], in test [12], in test [13], in test [14] and in test [15]. For the same molecule, the Potency entry in test [4], in test [18], in [19], in [16] and in test [17] was “inactive” in each case.
With `CCCCCOC(=O)c1ccccc1C(=O)OCCCCC`, the outcome in [1], in [3], in [6], in test [8], in [9] and in test [10] was inactive. Besides, the call in test [11], in test [12], in test [13], in [14] and in [15] was inactive. Further, the Potency result in test [18], in test [19] and in test [16] was “inactive” in each case.
Turning to `CC(C)NC(=O)N1CC(=O)N(c2cc(Cl)cc(Cl)c2)C1=O`, the result in test [1], in test [2], in test [3], in test [6], in [8] and in test [11] was inactive. The molecule was classed as inactive in test [12], in test [13], in [14], in [20] and in test [15]. For the same molecule, the Potency result in [4], in test [19] and in [17] was “inactive” each time.
Take `Cn1cc(-c2ccccc2)c(=O)c(-c2cccc(C(F)(F)F)c2)c1`: the outcome in test [1], in test [2], in test [3], in test [6], in test [8] and in [11] was inactive. For the same molecule, the molecule was classed as inactive in test [12], in test [13], in test [14] and in test [15]. Further, the Potency entry in test [4], in [18], in test [19], in [16] and in test [17] was “inactive” each time.
Consider `CCOP(=S)(OCC)Oc1cnc2ccccc2n1`, for which the molecule was called inactive in test [1], in [2], in test [5], in test [6], in test [7] and in test [8]. Also, the call in test [11], in test [12], in [13], in test [14], in test [20] and in [15] was inactive. Also, the Potency result in test [4], in test [16] and in [17] was “inactive” in each case.
For the molecule `Clc1ccccc1Cl`, the call in test [1], in test [2], in test [3], in test [5], in test [6] and in test [7] was inactive. Besides, the result in test [8], in test [9], in [10], in test [11], in test [12] and in test [13] was inactive. The molecule was called inactive in test [14] and in test [15]. For the same molecule, the Potency result in test [4], in [19] and in [17] was “inactive” throughout.
For `O=c1n(Cl)c(=O)n(Cl)c(=O)n1Cl`, the molecule was called inactive in test [1], in test [2], in test [3], in test [6], in [8] and in test [9]. The outcome in [10], in [11], in test [12], in test [14], in test [20] and in test [15] was inactive. Further, the Potency result in [4], in test [18], in test [19], in test [16] and in test [17] was “inactive” in each case.
For `CCC(C)(CC)c1cc(NC(=O)c2c(OC)cccc2OC)on1`, the call in test [1], in [2], in test [3], in test [6], in test [8] and in test [9] was inactive. Moreover, the result in test [10], in test [11], in test [12], in [13], in test [14] and in [15] was inactive. Further, the Potency in test [4] was 55.1 µM (active) and inactive. Also, the Potency result in test [17] was “inactive”.
